Screens as filed in PubChem BioAssay.
USP7 inh: inhibitors of human USP7 deubiquitinase; Q93009; purified USP7, Ub-rhodamine cleavage fluorescence; inhibition, % at 20 µM; hit rate 0.3% among 47,000; AID 1645854
UCHL1 inh: blocks human UCHL1 ubiquitin-rhodamine cleavage | P09936 | purified UCHL1, Ub-rhodamine cleavage fluorescence | inhibition, % at 20 µM | hit rate 0.2% among 47,000
USP10 inh: human USP10 deubiquitinase inhibition. Q14694. inhibition, % at 20 µM. purified USP10, Ub-rhodamine fluorescence, 60 min. hit rate 1.1% among 47,000
USP28 block: inhibitors of human USP28 deubiquitinase; purified USP28, Ub-rhodamine cleavage fluorescence, 30 min; inhibition, % at 25 µM; hit rate 3% among 47,000; AID 1645857
OTUD3 block: inhibitors of human OTUD3 deubiquitinase; Q5T2D3; purified OTUD3, Ub-rhodamine fluorescence, 2 h; inhibition, % at 25 µM; hit rate 0.7% among 47,000
Active calls of the source: *. In the library only some 4.2% were active in any assay of this set; here they are far more common. Rule as the data show it: active = inhibition above about 30%; inactive = the rest.

For CC1=C(c2ccc(C)c(C)c2)S(=O)(=O)NC1=NCC(=O)NCc1cccc(C)c1 the results were USP7 inh -1.7, UCHL1 inh -2.2, USP10 inh 9.4, USP28 block 3.1 and OTUD3 block -2.3.
`O=C(CSc1n[nH]c2nc3ccccc3n12)Nc1ccc2c(c1)OCCO2` gave USP7 inh 2.6, UCHL1 inh 0.8, USP10 inh 2.1, USP28 block 30.7* and OTUD3 block 12.6.
For COc1ccc(N(CC(=O)NC2CCCCCC2)S(=O)(=O)c2ccc(Cl)cc2)cc1 the results were USP7 inh 5.7, UCHL1 inh 1.7, USP10 inh 6.1, USP28 block 14.1 and OTUD3 block 13.2.
COc1nccnc1NC1CCN(C(=O)COc2ccccc2)CC1 was read as USP7 inh 1.2, UCHL1 inh -0.2, USP10 inh 5.2 and OTUD3 block 0.0.
CC(OC(=O)c1cccc(N(C)C)c1)C(=O)Nc1ncc(Cl)cc1Cl (stereo not given) was read as USP7 inh 2.3, UCHL1 inh 74.9*, USP10 inh -3.1, USP28 block -5.1 and OTUD3 block -1.6.
`CC(C)(C)n1ncc2c(=O)n(CC(=O)OCc3ccccc3)cnc21` gave USP7 inh -0.1, UCHL1 inh 1.0, USP10 inh -0.9 and OTUD3 block -3.0.
For NS(=O)(=O)c1ccc(CCNC(=O)C(=O)c2c[nH]c3ccccc23)cc1 the results were USP7 inh 2.2, UCHL1 inh 2.4, USP10 inh 4.5, USP28 block 35.6* and OTUD3 block 7.3.
`O=C(Nc1nc(-c2ccccc2)ns1)c1ccc2ncsc2c1` gave USP7 inh 12.5, UCHL1 inh 2.3, USP10 inh 35.9*, USP28 block 9.5 and OTUD3 block 22.5.
`COc1ccc(OC)c(NC(=O)C2Oc3ccccc3NC2=O)c1` (stereo not given) gave USP7 inh -1.9, UCHL1 inh -0.3, USP10 inh 0.6, USP28 block 51.0* and OTUD3 block -8.3.
`CC(C)(C)c1ccc(C(=O)Nc2ccc([C@@H](O)[C@H]3COCC(=O)N3)cc2)cc1` gave USP7 inh -0.6, UCHL1 inh -0.4, USP10 inh -1.4, USP28 block 46.5* and OTUD3 block -4.9.
For Cc1ccc(NC(=O)Nc2ccccc2OCc2cc(=O)n3cc(C)ccc3n2)cc1 the results were USP7 inh 15.4, UCHL1 inh 9.8, USP10 inh 16.8, USP28 block 17.7 and OTUD3 block -2.1.
For CC1CC(=O)c2c(O)cccc2O1 (stereo not given) the results were USP7 inh 6.8, UCHL1 inh 0.7, USP10 inh 4.8, USP28 block 3.7 and OTUD3 block 6.6.
Screening COc1ccc(C2CC(=O)Nc3n[nH]c(-c4ccccc4)c32)c(OC)c1 (stereo not given) returned USP7 inh -0.1, UCHL1 inh 6.1, USP10 inh 4.9, USP28 block 10.2 and OTUD3 block -1.1.
Screening CN1[C@@H](CCC(=O)N2CCN(c3ccccn3)CC2)CNC(=O)[C@@H]2[C@H]1CCN2C1CCOCC1 returned USP7 inh -13.4, UCHL1 inh 11.5, USP10 inh -2.2, USP28 block 36.2* and OTUD3 block 14.5.
O=C(NCCc1cccc(F)c1)c1nc2c(s1)CCCN2C(=O)C1CC1 was read as USP7 inh -2.9, UCHL1 inh 1.6, USP10 inh 0.5, USP28 block 36.8* and OTUD3 block 3.0.
`CC(C)n1ncc2c(C(=O)NCCc3ccc(Cl)cc3)cc(C3CC3)nc21` gave USP7 inh 0.0, UCHL1 inh -0.1, USP10 inh -4.3, USP28 block 38.5* and OTUD3 block -6.3.
`Cc1cc(NC(=O)COc2ccc(F)c(Cl)c2)no1` gave USP7 inh 0.1, UCHL1 inh 1.5, USP10 inh -1.8, USP28 block 40.2* and OTUD3 block 9.3.
Screening O=C(CNC1CCCc2ccccc21)Nc1cc(Cl)ccc1Oc1ccccc1 (stereo not given) returned USP7 inh 4.2, UCHL1 inh 1.6, USP10 inh 2.2, USP28 block 7.8 and OTUD3 block 7.1.
O=C(CSc1n[nH]c(-c2ccccc2Cl)n1)Nc1ccc2c(c1)OCCO2 was read as USP7 inh 1.8, UCHL1 inh 0.0, USP10 inh 4.1, USP28 block 38.1* and OTUD3 block 5.1.
`c1ccc2c(c1)ccc1nnc(-c3ccc4c(c3)OCO4)n12` gave USP7 inh -24.9, UCHL1 inh 3.7, USP10 inh 0.3, USP28 block 60.5* and OTUD3 block 20.0.
